# Assay results from ChEMBL document CHEMBL2218924, “A broad activity screen in support of a chemogenomic map for kinase signalling research and drug discovery” (Biochem J, 2013).
# What was measured:
# [1] = target: Mast/stem cell growth factor receptor Kit (Homo sapiens) (UniProt P10721); details: at 1 µM
# [2] = target: Mast/stem cell growth factor receptor Kit (Homo sapiens) (UniProt P10721); details: at 10 µM
# [3] = target: Proto-oncogene tyrosine-protein kinase Src (Homo sapiens) (UniProt P12931); details: at 1 µM
# [4] = target: Proto-oncogene tyrosine-protein kinase Src (Homo sapiens) (UniProt P12931); details: at 10 µM
# [5] = target: Serine/threonine-protein kinase mTOR (Homo sapiens) (UniProt P42345); details: at 10 µM
# [6] = target: Ribosomal protein S6 kinase beta-1 (Homo sapiens) (UniProt P23443); details: at 1 µM
# Sequence of Ribosomal protein S6 kinase beta-1 (Homo sapiens) (P23443 whole entry, looked up): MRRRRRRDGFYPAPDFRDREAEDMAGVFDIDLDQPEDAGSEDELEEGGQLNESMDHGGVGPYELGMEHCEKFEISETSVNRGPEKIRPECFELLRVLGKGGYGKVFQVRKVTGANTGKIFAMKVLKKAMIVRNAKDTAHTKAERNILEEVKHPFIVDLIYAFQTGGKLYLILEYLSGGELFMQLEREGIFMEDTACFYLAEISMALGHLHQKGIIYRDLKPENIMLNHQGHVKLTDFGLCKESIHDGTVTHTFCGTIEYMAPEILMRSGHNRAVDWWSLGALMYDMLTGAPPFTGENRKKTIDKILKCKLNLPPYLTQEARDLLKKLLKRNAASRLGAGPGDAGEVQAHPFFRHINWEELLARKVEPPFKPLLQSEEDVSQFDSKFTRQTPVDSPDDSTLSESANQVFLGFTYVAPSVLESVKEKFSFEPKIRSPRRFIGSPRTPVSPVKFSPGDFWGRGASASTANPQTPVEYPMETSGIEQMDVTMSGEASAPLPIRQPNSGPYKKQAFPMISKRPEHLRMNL
# [7] = target: Ribosomal protein S6 kinase beta-1 (Homo sapiens) (UniProt P23443); details: at 10 µM
# [8] = target: T1, Serine/threonine-protein kinase NLK (Homo sapiens) (UniProt Q9UBE8); details: at 1 µM
# T1 sequence (whole entry): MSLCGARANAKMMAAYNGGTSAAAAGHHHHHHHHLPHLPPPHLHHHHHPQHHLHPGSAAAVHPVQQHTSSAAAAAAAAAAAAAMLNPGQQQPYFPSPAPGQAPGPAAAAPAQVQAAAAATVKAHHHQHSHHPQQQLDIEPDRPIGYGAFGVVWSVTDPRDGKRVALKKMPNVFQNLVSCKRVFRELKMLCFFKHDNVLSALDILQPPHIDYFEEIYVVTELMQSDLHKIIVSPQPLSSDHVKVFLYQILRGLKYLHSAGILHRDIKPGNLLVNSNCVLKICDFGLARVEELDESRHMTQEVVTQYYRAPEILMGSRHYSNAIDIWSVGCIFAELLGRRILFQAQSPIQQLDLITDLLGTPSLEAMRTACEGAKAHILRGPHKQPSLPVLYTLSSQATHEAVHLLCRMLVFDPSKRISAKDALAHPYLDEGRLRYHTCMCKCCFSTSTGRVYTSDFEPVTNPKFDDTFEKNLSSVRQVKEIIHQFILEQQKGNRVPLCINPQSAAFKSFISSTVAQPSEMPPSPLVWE
# [9] = target: T1, Serine/threonine-protein kinase NLK (Homo sapiens); details: at 10 µM
# [10] = target: Serine/threonine-protein kinase mTOR (Homo sapiens) (UniProt P42345); details: at 1 µM
# [11] = target: Serine/threonine-protein kinase mTOR (Homo sapiens) (UniProt P42345); details: at 1 µM; remark: listed apart in the source
# [12] = target: Serine/threonine-protein kinase Nek6 (Homo sapiens) (UniProt Q9HC98); details: at 10 µM
# Sequence of Serine/threonine-protein kinase Nek6 (Homo sapiens) (Q9HC98 whole entry): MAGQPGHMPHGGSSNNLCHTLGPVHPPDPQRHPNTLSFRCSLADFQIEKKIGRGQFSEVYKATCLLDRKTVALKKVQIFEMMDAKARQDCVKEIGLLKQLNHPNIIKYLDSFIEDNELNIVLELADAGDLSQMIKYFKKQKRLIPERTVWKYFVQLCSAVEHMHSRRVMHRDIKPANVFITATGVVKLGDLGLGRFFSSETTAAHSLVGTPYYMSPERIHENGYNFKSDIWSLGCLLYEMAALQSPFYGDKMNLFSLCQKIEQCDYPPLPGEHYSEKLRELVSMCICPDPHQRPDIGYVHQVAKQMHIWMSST
# [13] = target: Serine/threonine-protein kinase mTOR (Homo sapiens) (UniProt P42345); details: at 10 µM; remark: listed apart in the source
# [14] = target: Serine/threonine-protein kinase Nek6 (Homo sapiens) (UniProt Q9HC98); details: at 1 µM
# [15] = target: Serine/threonine-protein kinase Nek7 (Homo sapiens) (UniProt Q8TDX7); details: at 1 µM
# Sequence of Serine/threonine-protein kinase Nek7 (Homo sapiens) (Q8TDX7 whole entry, looked up): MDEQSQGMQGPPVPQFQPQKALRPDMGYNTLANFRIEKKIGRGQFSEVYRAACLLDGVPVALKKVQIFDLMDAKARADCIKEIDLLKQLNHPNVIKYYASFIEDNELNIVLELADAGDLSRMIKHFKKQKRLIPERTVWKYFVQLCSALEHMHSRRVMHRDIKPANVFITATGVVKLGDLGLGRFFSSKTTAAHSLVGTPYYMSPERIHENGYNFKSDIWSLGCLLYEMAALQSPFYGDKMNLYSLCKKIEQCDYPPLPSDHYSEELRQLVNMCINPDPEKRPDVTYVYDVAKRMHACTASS
# [16] = target: Serine/threonine-protein kinase PAK 2 (Homo sapiens) (UniProt Q13177); details: at 1 µM
# Sequence of Serine/threonine-protein kinase PAK 2 (Homo sapiens) (Q13177 whole entry): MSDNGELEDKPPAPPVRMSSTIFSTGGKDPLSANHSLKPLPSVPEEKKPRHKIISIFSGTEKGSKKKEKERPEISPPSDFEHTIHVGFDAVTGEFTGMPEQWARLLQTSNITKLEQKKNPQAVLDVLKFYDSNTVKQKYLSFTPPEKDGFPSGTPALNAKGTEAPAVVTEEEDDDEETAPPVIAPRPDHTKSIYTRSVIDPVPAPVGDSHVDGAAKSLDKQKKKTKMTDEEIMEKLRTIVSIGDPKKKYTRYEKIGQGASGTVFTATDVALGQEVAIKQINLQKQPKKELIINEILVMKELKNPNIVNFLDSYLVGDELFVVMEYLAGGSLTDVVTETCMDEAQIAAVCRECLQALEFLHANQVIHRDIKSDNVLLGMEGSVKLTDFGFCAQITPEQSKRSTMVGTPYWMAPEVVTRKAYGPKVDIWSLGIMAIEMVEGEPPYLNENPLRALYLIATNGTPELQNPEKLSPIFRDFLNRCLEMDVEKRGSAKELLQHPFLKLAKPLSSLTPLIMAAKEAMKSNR
# [17] = target: Serine/threonine-protein kinase PAK 2 (Homo sapiens) (UniProt Q13177); details: at 10 µM
# [18] = target: Serine/threonine-protein kinase Nek7 (Homo sapiens) (UniProt Q8TDX7); details: at 10 µM
# [19] = target: T2, Eukaryotic elongation factor 2 kinase (Homo sapiens) (UniProt O00418); details: at 10 µM
# T2 sequence (whole entry): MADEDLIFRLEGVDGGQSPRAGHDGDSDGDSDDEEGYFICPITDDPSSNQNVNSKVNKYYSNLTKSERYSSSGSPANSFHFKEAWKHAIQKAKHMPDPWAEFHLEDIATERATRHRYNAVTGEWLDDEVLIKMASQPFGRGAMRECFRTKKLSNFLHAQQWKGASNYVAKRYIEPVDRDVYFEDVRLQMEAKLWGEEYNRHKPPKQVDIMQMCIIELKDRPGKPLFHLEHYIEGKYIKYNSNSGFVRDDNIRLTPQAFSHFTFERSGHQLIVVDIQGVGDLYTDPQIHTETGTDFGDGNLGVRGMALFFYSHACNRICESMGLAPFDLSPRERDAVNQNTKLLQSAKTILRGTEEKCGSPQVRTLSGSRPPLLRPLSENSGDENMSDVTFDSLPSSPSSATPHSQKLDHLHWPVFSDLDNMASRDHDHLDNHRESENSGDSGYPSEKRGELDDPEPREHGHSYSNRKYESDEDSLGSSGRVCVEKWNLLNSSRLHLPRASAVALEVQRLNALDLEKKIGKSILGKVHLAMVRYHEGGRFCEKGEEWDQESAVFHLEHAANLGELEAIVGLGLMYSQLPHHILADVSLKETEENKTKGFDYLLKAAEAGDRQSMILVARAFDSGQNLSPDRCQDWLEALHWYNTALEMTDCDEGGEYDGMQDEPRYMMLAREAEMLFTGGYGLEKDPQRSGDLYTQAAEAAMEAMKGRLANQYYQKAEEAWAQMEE
# Sequence of Mast/stem cell growth factor receptor Kit (Homo sapiens) (P10721 whole entry): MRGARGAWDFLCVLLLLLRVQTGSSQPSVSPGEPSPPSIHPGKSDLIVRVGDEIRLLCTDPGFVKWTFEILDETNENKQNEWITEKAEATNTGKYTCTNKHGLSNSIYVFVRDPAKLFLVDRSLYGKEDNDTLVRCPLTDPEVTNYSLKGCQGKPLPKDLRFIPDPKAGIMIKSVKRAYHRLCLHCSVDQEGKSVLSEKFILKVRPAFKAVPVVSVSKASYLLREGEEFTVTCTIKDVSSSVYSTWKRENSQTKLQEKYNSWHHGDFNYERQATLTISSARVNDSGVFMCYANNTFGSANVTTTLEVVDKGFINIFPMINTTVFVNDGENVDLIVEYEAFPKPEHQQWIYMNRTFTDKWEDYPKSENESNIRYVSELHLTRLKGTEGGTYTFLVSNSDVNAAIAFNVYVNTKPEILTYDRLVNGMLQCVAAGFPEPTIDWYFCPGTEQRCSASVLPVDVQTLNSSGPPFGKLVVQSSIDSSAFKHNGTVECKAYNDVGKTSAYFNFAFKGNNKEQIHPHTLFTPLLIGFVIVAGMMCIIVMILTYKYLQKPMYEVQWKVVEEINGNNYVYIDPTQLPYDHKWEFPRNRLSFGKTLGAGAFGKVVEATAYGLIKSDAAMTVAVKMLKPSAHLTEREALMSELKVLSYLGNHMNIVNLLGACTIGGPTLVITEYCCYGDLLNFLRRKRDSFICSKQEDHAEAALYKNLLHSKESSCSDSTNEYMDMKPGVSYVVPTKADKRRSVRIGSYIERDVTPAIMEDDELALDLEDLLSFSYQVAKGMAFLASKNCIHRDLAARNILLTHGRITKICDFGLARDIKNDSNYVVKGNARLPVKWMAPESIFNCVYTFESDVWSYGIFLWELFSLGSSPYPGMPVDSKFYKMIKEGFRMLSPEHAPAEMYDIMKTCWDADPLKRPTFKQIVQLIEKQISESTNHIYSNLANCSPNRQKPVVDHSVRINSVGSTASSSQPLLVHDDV
smiles,measurement,setting,value
CCCCc1c(-c2ccc(O)cc2)[nH]c2nccnc12,residual activity,[1],98%
same,residual activity,[2],77%
same,residual activity,[3],61%
same,residual activity,[4],22%
same,residual activity,[5],96%
same,residual activity,[6],88%
same,residual activity,[7],54%
same,residual activity,[8],88%
same,residual activity,[9],59%
NCCNc1ncc(C(N)=O)c(Nc2cccc(C(F)(F)F)c2)n1,residual activity,[1],112%
same,residual activity,[2],105%
same,residual activity,[3],70%
same,residual activity,[4],43%
same,residual activity,[10],104%
same,residual activity,[11],117%
same,residual activity,[12],111%
same,residual activity,[8],106%
same,residual activity,[9],81%
CC(C)(C)n1nc(Cc2cccc3ccccc23)c2c(N)ncnc21,residual activity,[1],113%
same,residual activity,[2],77%
same,residual activity,[3],63%
same,residual activity,[4],24%
same,residual activity,[10],98%
same,residual activity,[13],97%
same,residual activity,[11],120%
same,residual activity,[5],87%
same,residual activity,[6],118%
same,residual activity,[7],96%
same,residual activity,[14],94% (inactive)
same,residual activity,[12],116%
same,residual activity,[15],90% (inactive)
same,residual activity,[8],44%
same,residual activity,[9],15%
same,residual activity,[16],98%
same,residual activity,[17],49%
COc1cc2nccc(Oc3ccc(NC(=O)Nc4cc(C)on4)c(Cl)c3)c2cc1OC,residual activity,[1],3%
same,residual activity,[2],0%
same,residual activity,[6],76%
same,residual activity,[7],53%
same,residual activity,[15],98% (inactive)
same,residual activity,[18],103% (inactive)
same,residual activity,[8],77%
same,residual activity,[9],42%
Cc1cc(C)c(/C=C2\C(=O)Nc3ccccc32)[nH]1,residual activity,[1],11%
same,residual activity,[2],1%
same,residual activity,[19],105%
same,residual activity,[15],101% (inactive)
Nc1nc(Nc2ccc(S(N)(=O)=O)cc2)nn1C(=O)c1c(F)cccc1F,residual activity,[1],100%
same,residual activity,[2],63%
same,residual activity,[10],115%
same,residual activity,[14],105% (inactive)
same,residual activity,[12],115%
same,residual activity,[15],111% (inactive)
same,residual activity,[18],105% (inactive)
same,residual activity,[8],75%
same,residual activity,[9],34%
same,residual activity,[16],118%
O=C1C(Cl)=C(N2C(=O)CCC2=O)C(=O)c2ccccc21,residual activity,[1],101%
same,residual activity,[2],98%
same,residual activity,[3],124%
same,residual activity,[4],89%
same,residual activity,[5],78%
same,residual activity,[7],67%
same,residual activity,[18],96% (inactive)
same,residual activity,[8],95%
same,residual activity,[9],88%
same,residual activity,[16],101%
same,residual activity,[17],98%
COc1ccc2c(c1)c(C1=C(c3c[nH]c4ccccc34)C(=O)NC1=O)cn2CCCN(C)C,residual activity,[1],109%
same,residual activity,[2],81%
same,residual activity,[10],113%
same,residual activity,[13],111%
same,residual activity,[11],113%
same,residual activity,[5],100%
same,residual activity,[6],22%
same,residual activity,[7],2%
same,residual activity,[12],107%
CC(C)c1nn(-c2c(Cl)cccc2Cl)c2nc(Cc3ccc(OCCO)cc3)[nH]c(=O)c12,residual activity,[2],96%
same,residual activity,[4],87%
same,residual activity,[10],97%
same,residual activity,[13],90%
same,residual activity,[11],85%
same,residual activity,[5],86%
same,residual activity,[6],81%
same,residual activity,[7],59%
same,residual activity,[15],87% (inactive)
same,residual activity,[18],84% (inactive)
same,residual activity,[8],88%
same,residual activity,[9],46%
same,residual activity,[16],88%
same,residual activity,[17],69%
CCCCc1c(-c2ccc(OC)cc2)[nH]c2nccnc12,residual activity,[3],61%
same,residual activity,[4],41%
same,residual activity,[11],108%
same,residual activity,[7],70%
same,residual activity,[14],113% (inactive)
same,residual activity,[12],100%
same,residual activity,[18],112% (inactive)
same,residual activity,[8],83%
same,residual activity,[16],112%
same,residual activity,[17],103%
O=C(Nc1nc2ccccc2n1CCN1CCOCC1)c1cccc([N+](=O)[O-])c1,residual activity,[10],108%
same,residual activity,[13],111%
O=c1c(-c2ccc(F)cc2)c(-c2ccncc2)[nH]n1-c1ccc(Cl)cc1,residual activity,[4],79%
same,residual activity,[11],125%
same,residual activity,[5],70%
same,residual activity,[6],129%
same,residual activity,[14],101% (inactive)
same,residual activity,[8],42%
same,residual activity,[9],12%
O=C(NC(NC(=S)Nc1ccc(F)c([N+](=O)[O-])c1)C(Cl)(Cl)Cl)C(c1ccccc1)c1ccccc1 (configuration not stated),residual activity,[3],98%
same,residual activity,[4],83%
same,residual activity,[10],102%
same,residual activity,[13],92%
same,residual activity,[11],88%
same,residual activity,[5],78%
same,residual activity,[6],141%
same,residual activity,[7],99%
same,residual activity,[18],96% (inactive)
same,residual activity,[8],103%
same,residual activity,[9],101%
O=C1NC(=O)C(c2c[nH]c3ccccc23)=C1c1c[nH]c2ccccc12,residual activity,[3],98%
same,residual activity,[4],76%
same,residual activity,[6],48%
same,residual activity,[7],5%
same,residual activity,[14],117% (inactive)
same,residual activity,[12],127%
same,residual activity,[9],71%
N#C/C(=C1/Nc2ccccc2S1)c1ccnc(NCCc2cccnc2)n1,residual activity,[10],89%
same,residual activity,[13],62%
same,residual activity,[6],72%
same,residual activity,[7],39%
same,residual activity,[14],119% (inactive)
NC(=O)c1cccc(-c2cc(Nc3ccc(OC(F)(F)F)cc3)ncn2)c1,residual activity,[3],87%
same,residual activity,[4],98%
same,residual activity,[10],94%
same,residual activity,[13],92%
same,residual activity,[6],97%
same,residual activity,[7],74%
same,residual activity,[8],94%
same,residual activity,[9],40%
N#C/C(=C\c1ccc(O)c(O)c1)C(=O)NCc1ccccc1,residual activity,[2],100%
same,residual activity,[3],87%
same,residual activity,[4],104%
same,residual activity,[7],65%
same,residual activity,[15],101% (inactive)
same,residual activity,[18],125% (inactive)
same,residual activity,[16],103%
same,residual activity,[17],85%
